Data published in PubChem BioAssay AID588342 (National Center for Advancing Translational Sciences (NCATS), 2011).
Screen size: about 360,000 compounds; about 25,000 (6.9%) were called active. Another 9% or so got no clear call; they are omitted. This excerpt belongs to a sample that is enriched for actives. A number with no mark means an inactive call. Calls come from the whole dose curve; as a rule, active = well fitted inhibition curve with a large enough effect; inconclusive = small, poorly fitted or top-dose-only effect; inactive = flat fitted curve, though single readings scatter.

Target: Luciferin 4-monooxygenase (Photinus pyralis) (UniProt P08659)
Assay: qHTS profiling assay for firefly luciferase inhibitor/activator using purifed enzyme and Km concentrations of substrates (counterscreen for miR-21 project); note: nearly all actives have a fitted effect of over 55% in size;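 for activity change, negative = inhibition: plate controls were vehicle for no effect and reference inhibitor for full effect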
Conditions: purified FLuc, luminescence inhibition; series mostly up to 57.5 µM; activity change, negative = inhibition: at the top concentration
From the text: MLPCN Grant: 1 R21 NS059478-01 (miR-21 grant) Assay Provider: NCGC NCGC Assay Overview: Firefly (Photinus pyralis) luciferase is one of the most commonly used transcriptional reporters for a number of reasons. It is considered one of the more dynamically responsive reporters -that is, responsive to changes in reporter transcription - as it requires no post-translational modifications and is enzymatically active directly after protein synthesis (Wood, 1998). Additionally, the half-life of the luciferase protein is short relative to other reporter-gene products (Wood, 1995). Whereas reporters with long half-lives potentially allow for increased signal due to accumulation of reporter-gene product, once accumulated in the cell, dynamic changes in reporter-gene expression may be difficult to detect(Fan and Wood, 2007; Almond et al., 2004). It has been shown that wild-type P. pyralis luciferase has a half-life of approximately […] hours in mammalian cells (Thompson et al., 1991). Firefly luciferase reporter-gene assays are also generally considered one of the most sensitive assay types (Wood, 1995; Wood, 1998). Although light produced in a bioluminescence reaction is of lower intensity than that produced during fluorescence emission, this is offset by little to no background light inherent to luminescent assays. Thus the luciferase reporter can be expressed at much lower levels than fluorescent proteins while still providing robust signal. # However, it was initially observed, in 1991, by Thompson et al., that compounds that resemble the substrates of firefly luciferase (FLuc) can act as competitive inhibitors of the enzyme, and that these compounds, upon interaction with luciferase in the cell, can actually stabilize the protein and increase its half-life. Accumulated intracellular FLuc protein can be measured as an increase in luminescence signal, upon addition of detection reagents (which contain high concentrations of FLuc substrates) commonly used in high-throughput screening. In cell-based reporter gene assays that use FLuc as the reporter gene to quantitate the potential influence of a given compound against the target biology, this apparent increase in luminescence can mistakenly be interpreted as identification of a compound that is active against the target of interest. This is the case for the miR-21 FLuc reporter gene assay used to identify inhibitors of the miR-21 pathway (PubChem AID 2289) - compounds of interest will inhibit miR-21 biogenesis/expression or activity, and are identified by causing an increase in luminescence, due to increased FLuc translation. However, FLuc inhibitory compounds that stabilize the FLuc protein will give an identical read-out, making it difficult to distinguish compounds that are active against the target from those active against FLuc. Previous profiling work to determine the prevalence of compounds that affect FLuc enzymatic activity (PubChem AID 411) identified that ~3% of the MLSMR library (then at ~72K) inhibited FLuc. […] Since the MLSMR had grown to ~350K compounds, and since it was expected that a significant percentage of compounds found active in the miR-21 FLuc assay would be FLuc inhibitors, the library was screened for activity against FLuc using a biochemical assay of purified FLuc and KM concentrations of FLuc substrates (D-luciferin and ATP).
NCGC Assay Protocol Summary: Reagents: 50mM Tris acetate, pH 7.5; 10mM Mg acetate; 10uM D-luciferin (Sigma #L9504); 10uM ATP; 0.01% Tween-20; 0.05% BSA; 10nM P. pyralis luciferase (Sigma #L9506) Control compounds used were two known firefly luciferase inhibitors (compounds (2) and (5) in Auld et al., 2010), and DMSO. […]

Luciferin 4-monooxygenase (Photinus pyralis), sequence (P08659 whole entry, looked up): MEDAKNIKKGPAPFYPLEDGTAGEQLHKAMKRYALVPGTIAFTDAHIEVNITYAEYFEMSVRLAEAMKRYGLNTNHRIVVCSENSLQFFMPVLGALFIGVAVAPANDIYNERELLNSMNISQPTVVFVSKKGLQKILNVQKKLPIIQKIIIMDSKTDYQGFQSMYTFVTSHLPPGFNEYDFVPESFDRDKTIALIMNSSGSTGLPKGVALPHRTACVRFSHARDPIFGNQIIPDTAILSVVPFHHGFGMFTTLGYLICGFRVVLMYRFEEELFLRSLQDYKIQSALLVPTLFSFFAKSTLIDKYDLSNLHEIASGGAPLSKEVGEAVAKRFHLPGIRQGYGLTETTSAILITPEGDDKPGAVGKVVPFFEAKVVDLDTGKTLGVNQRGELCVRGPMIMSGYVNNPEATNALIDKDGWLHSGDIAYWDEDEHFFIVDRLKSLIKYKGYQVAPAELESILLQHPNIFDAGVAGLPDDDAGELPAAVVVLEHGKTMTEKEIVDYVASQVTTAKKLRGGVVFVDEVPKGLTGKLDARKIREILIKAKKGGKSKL

Row | SMILES | activity change, negative = inhibition | Potency
1 | O=C(OCCN1C(=O)c2ccccc2C1=O)Oc1ccccc1 | -4.77% | 
2 | O=C(Cc1c(F)cccc1Cl)N1CCN(C(=O)c2ccco2)CC1 | -2.68% | 
3 | CC1CCN(C(=O)COC(=O)c2cc(=O)[nH]c3ccccc23)CC1 |  | 10700 nM (active)
4 | O=[N+]([O-])c1ccc2oc(-c3cccc(O)c3)nc2c1 |  | 2130 nM (active)
5 | CCOC(=O)c1c(NC(=O)/C(C#N)=C/c2ccccc2)sc2c1CCC2 | -1.39% | 
6 | COC(=O)c1ccccc1NC(=O)c1cnn(-c2ccc(F)cc2)c1-n1cccc1 | -3.25% | 
7 | COc1ccc2c(c1)C(NS(=O)(=O)OCC(Cl)(Cl)Cl)CCC2 (stereo unspecified) | -1.13% | 
8 | COc1ccc(S(=O)(=O)c2c(Nc3cccc(Cl)c3)sc(C(=O)c3ccccc3)c2N)cc1 | 0.0899% | 
9 | COc1ccc(/C(N)=N/OC(=O)Cc2ccccc2)cc1 |  | 19000 nM (active)
10 | CCOc1ccc(NC(=O)CCC(=O)N/N=C/c2ccc([N+](=O)[O-])s2)cc1 | 5.81% | 
11 | COc1ccc(OC)c(S(=O)(=O)Nc2cccc(-c3ccc4nncn4n3)c2)c1 | -5.1% | 
12 | CCOc1ccc(CNC(=O)c2cc(=O)[nH]c3ccc(S(=O)(=O)N4CCCCC4)cc23)cc1 | 1.65% | 
13 | COc1ccc(CNC(=O)CNC(=O)c2sc3ccccc3c2Cl)cc1OC | -0.179% | 
14 | CN1CCN(C(=O)CCc2ncc(C(F)(F)F)cc2Cl)CC1 | 0.917% | 
15 | Cc1cccc(-n2cc(CN3CCN(C(=O)c4ncn[nH]4)CC3)c(-c3cccc(F)c3)n2)c1 |  | 13500 nM (active)
16 | COc1ccc(NC(=O)C2C3CCC(O3)C2C(=O)O)cc1OC (stereo unspecified) | 3.96% | 
17 | Cc1ccc(N/C=C/C(=O)c2ccccc2)cc1C |  | 151 nM (active)
18 | COc1ccc(C(=O)/C=C/Nc2ccccn2)cc1 |  | 107 nM (active)
19 | N#Cc1ccccc1Cn1cnc2nc3c(cc2c1=O)CCCC3 | 2.97% | 
20 | CN(C)c1ccnc2sc3c(=O)n(Cc4ccccc4)cnc3c12 | 3.33% | 
21 | Cc1ccccc1NC(=O)CSc1ccc2nnc(-c3ccccn3)n2n1 | -2.1% | 
22 | CCOc1c(Br)cc(/C=C2\C(=O)N(CCC#N)N=C2C)cc1OC | -14.2% | 
23 | COc1ccc(NC(=S)N2CCc3cc(OC)c(OC)cc3C2)cc1 | -3.32% | 
24 | COc1ccc(CCNc2nc3c(-c4cccc(F)c4)nnn3c3ccccc23)cc1OC | -2.73% | 
25 | COc1ccc(-c2nn3c(=O)cc(CN4CCN(C(=O)c5ccc(OC)c(OC)c5)CC4)nc3s2)cc1 | -1.63% | 
26 | O=C(Nc1cccc(F)c1)NC1CCCc2ccccc21 (stereo unspecified) | -1.61% | 

Row | SMILES | activity change, negative = inhibition | Potency
27 | COC(=O)C1=C(C)N(c2ccc(Br)cc2)C(=O)/C1=C\c1ccco1 | -2.45% | 
28 | CC(=O)C1(C)N(O)C(C)(C)C(c2cccs2)=[N+]1[O-] (stereo unspecified) |  | 301 nM (active)
29 | CCCC[C@]12Cc3cc(OC)c(OC)cc3C(O1)C1=C(CC3(CCCCC3)OC1=O)O2 | -0.0926% [at 11.5 µM] | 
30 | CC(C)c1cc(C(N)=O)c(NC(=O)c2cccc(COc3ccc(Br)cc3)c2)s1 |  | 19000 nM (active)
31 | O=C(CSc1nc(=O)n(Cc2cccnc2)c2c1CCC2)Nc1ccc(F)cc1F | -2.48% | 
32 | CN(CC(=O)NCc1ccc2c(c1)OCO2)CC(=O)Nc1ccc(F)c(F)c1F | 6.28% | 
33 | CCCN=C1NC(=O)C(CC(=O)NCCc2ccc(OC)c(OC)c2)S1 (stereo unspecified) | 3.61% | 
34 | O=C(NCCS(=O)(=O)NCc1ccc(F)cc1)c1ccccc1 | 4.95% | 
35 | COc1ccc(CCN2C(=O)N(c3cccc(OC)c3)C(=O)C2CC(=O)Nc2ccccc2)cc1 (stereo unspecified) | -3.46% | 
36 | COc1ccc(Cn2cc(C(=O)c3ccc(C)cc3)c(=O)c3cc(OC)c(OC)cc32)cc1 | -2.14% | 
37 | O=C(Cc1ccccc1)NCC1OCCc2ccccc21 (stereo unspecified) | 5.57% | 
38 | COc1ccc(S(=O)(=O)NC(C)c2ccccc2)cc1C(=O)N1CCCCC1 (stereo unspecified) |  | 1690 nM (active)
39 | Cc1ccc(/C=C2\CCn3c2nc2cc(C(=O)O)ccc2c3=O)c(C)c1 | 4.09% | 
40 | CCc1nn(CC(=O)Nc2cc(C)cc(C)c2)c(=O)c2cc3sccc3n12 | -9% | 
41 | N#Cc1c(-c2ccccc2)cc(-c2ccccc2)nc1SCC(=O)O | -9.04% | 
42 | O=C(COC(=O)CCc1nc2ccccc2c(=O)[nH]1)Nc1ccc(N2CCOCC2)cc1 | 2.6% | 
43 | Cc1[nH]n(C)c(=O)c1C(=O)c1c(-c2c(Cl)cccc2Cl)noc1C | 0.456% | 
44 | CC(=O)Nc1ccc(NC(=O)C(NS(=O)(=O)c2ccc3c(c2)OCCO3)C(C)C)cc1 (stereo unspecified) | 2.54% | 
45 | CCN(CC)CCNC(=O)CN1N=C(c2ccc(OC)cc2)CCC1=O | 3.09% | 
46 | CC(=O)Nc1ccc(OC(=O)COc2ccc(Br)cc2)cc1 | -1.37% | 
47 | COc1ccc(C(=O)NNC(=O)c2cnccn2)cc1[N+](=O)[O-] | 6.8% | 
48 | COc1cccc(CNc2nccn(-c3ccc(OC)c(OC)c3)c2=O)c1 | -2.32% | 
49 | CCOc1ccc(N/C=C/C(=O)c2ccccc2)cc1 |  | 269 nM (active)
50 | CCN(CC)S(=O)(=O)c1ccc(N2CCOCC2)c(NC(=O)c2ccc(=O)n(C)n2)c1 | 4.37% | 
51 | COc1ccc(NC(=O)C2CCN(c3ccc(Sc4ccc(C)cc4)nn3)CC2)c(OC)c1 | 4.7% | 
